Several values for one entry are separate records, joined by “and”; a condition that tells them apart may be missing. Identical values can stand only once. Among all 5,500 compounds or so, about 2,000 (36%) were called active. Another 18% or so got no clear call; they are omitted. The list shows a part of the results. Unmarked numbers belong to inactive results. No stated cut-off is given here; in the data, active means normalized growth mostly below about 0.91 (no sharp cut-off); inconclusive means no clear call, values can overlap the other calls; inactive means mostly above about 0.92.
Experiment: chemical genetic growth profiling, strain panel (AID 1159580);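 further: tested at 20 µM; growth read once vehicle control cultures reached saturation at 30 °C; 1 = growth at the plate median or of vehicle wells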
Details: S. cerevisiae deletion strains, growth OD

COC(=O)NC(=S)Nc1ccccc1NC(=S)NC(=O)OC
normalized growth (locus YAL013W, strain DEP1, stronger effect = lower value): 1
normalized growth (locus YAL021C, strain ccr4, stronger effect = lower value): 0.92
normalized growth (locus YAL026C, strain drs2, stronger effect = lower value): 0.975
normalized growth (locus YAL030W, strain snc1, stronger effect = lower value): 0.986
normalized growth (locus YBL061C, strain skt5, stronger effect = lower value): 0.99
normalized growth (locus YBR009C, strain hhf1, stronger effect = lower value): 0.973
normalized growth (locus YBR021W, strain FUR4, stronger effect = lower value): 1.02
normalized growth (locus YBR023C, strain chs3, stronger effect = lower value): 0.966
normalized growth (locus YBR171W, strain sec66, stronger effect = lower value): 0.974
normalized growth (locus YBR229C, strain ROT2, stronger effect = lower value): 1
normalized growth (locus YBR231C, strain swc5, stronger effect = lower value): 1
normalized growth (locus YBR279W, strain paf1, stronger effect = lower value): 0.983
normalized growth (locus YCL011C, strain gbp2, stronger effect = lower value): 0.978
normalized growth (locus YCL016C, strain dcc1, stronger effect = lower value): 0.974
normalized growth (locus YCL029C, strain bik1, stronger effect = lower value): 1.03
normalized growth (locus YCL069W, strain vba3, stronger effect = lower value): 0.978
normalized growth (locus YCR088W, strain abp1, stronger effect = lower value): 0.975
normalized growth (locus YDL005C, strain med2, stronger effect = lower value): 0.963
normalized growth (locus YDL035C, strain GPR1, stronger effect = lower value): 0.992
normalized growth (locus YDL040C, strain nat1, stronger effect = lower value): 0.973
normalized growth (locus YDL074C, strain BRE1, stronger effect = lower value): 1.03
normalized growth (locus YDL101C, strain DUN1, stronger effect = lower value): 1.02
normalized growth (locus YDL134C, strain PPH21, stronger effect = lower value): 1
normalized growth (locus YDL185W, strain tfp1, stronger effect = lower value): 1
normalized growth (locus YDL192W, strain arf1, stronger effect = lower value): 1.01
normalized growth (locus YDR001C, strain nth1, stronger effect = lower value): 0.976
normalized growth (locus YDR069C, strain doa4, stronger effect = lower value): 0.909
normalized growth (locus YDR101C, strain arx1, stronger effect = lower value): 1.01
normalized growth (locus YDR137W, strain rgp1, stronger effect = lower value): 0.945
normalized growth (locus YDR150W, strain NUM1, stronger effect = lower value): 0.996
normalized growth (locus YDR159W, strain sac3, stronger effect = lower value): 0.969
normalized growth (locus YDR162C, strain NBP2, stronger effect = lower value): 1.01
normalized growth (locus YDR195W, strain ref2): 1.04
normalized growth (locus YDR297W, strain sur2, stronger effect = lower value): 0.984
normalized growth (locus YDR318W, strain mcm21, stronger effect = lower value): 1.02
normalized growth (locus YDR334W, strain swr1, stronger effect = lower value): 0.972
normalized growth (locus YDR335W, strain msn5, stronger effect = lower value): 0.97
normalized growth (locus YDR388W, stronger effect = lower value): 1.02
normalized growth (locus YDR392W, strain spt3, stronger effect = lower value): 0.724 (active)
normalized growth (locus YDR502C, strain sam2, stronger effect = lower value): 0.993
normalized growth (locus YEL003W, strain gim4, stronger effect = lower value): 0.959
normalized growth (locus YEL037C, strain rad23, stronger effect = lower value): 0.973
normalized growth (locus YEL061C, strain CIN8 (second series), stronger effect = lower value): 0.979
normalized growth (locus YEL061C, strain CIN8, stronger effect = lower value): 0.996
normalized growth (locus YER015W, strain faa2, stronger effect = lower value): 0.981
normalized growth (locus YER016W, strain bim1, stronger effect = lower value): 0.963
normalized growth (locus YER110C, stronger effect = lower value): 1.02
normalized growth (locus YER111C, strain swi4, stronger effect = lower value): 0.958
normalized growth (locus YER155C, strain BEM2 (second series), stronger effect = lower value): 0.753 (active)
normalized growth (locus YER155C, strain BEM2, stronger effect = lower value): 1.01
normalized growth (locus YER167W, strain BCK2, stronger effect = lower value): 0.977
normalized growth (locus YFR010W, strain ubp6, stronger effect = lower value): 0.984
normalized growth (locus YGL078C, strain dbp3, stronger effect = lower value): 0.982
normalized growth (locus YGL086W, strain mad1, stronger effect = lower value): 0.997
normalized growth (locus YGL167C, strain pmr1, stronger effect = lower value): 0.976
normalized growth (locus YGL173C, strain kem1, stronger effect = lower value): 0.985
normalized growth (locus YGL227W, strain vid30, stronger effect = lower value): 0.977
normalized growth (locus YGL240W, strain doc1, stronger effect = lower value): 0.972
normalized growth (locus YGL248W, strain PDE1, stronger effect = lower value): 1.01
normalized growth (locus YGL253W, strain hxk2, stronger effect = lower value): 1
normalized growth (locus YGR078C, strain PAC10, stronger effect = lower value): 0.996
normalized growth (locus YGR135W, strain pre9, stronger effect = lower value): 1
normalized growth (locus YGR229C, strain SMI1, stronger effect = lower value): 0.986
normalized growth (locus YGR252W, strain gcn5, stronger effect = lower value): 0.981
normalized growth (locus YHR013C, strain ard1, stronger effect = lower value): 0.886
normalized growth (locus YHR027C, strain rpn1, stronger effect = lower value): 0.985
normalized growth (locus YHR030C, strain SLT2, stronger effect = lower value): 0.997 and 0.983
normalized growth (locus YHR079C, strain IRE1 (second series), stronger effect = lower value): 1.02
normalized growth (locus YHR079C, strain IRE1, stronger effect = lower value): 0.938
normalized growth (locus YHR094C, strain hxt1, stronger effect = lower value): 1.01
normalized growth (locus YHR129C, strain ARP1, stronger effect = lower value): 1.01
normalized growth (locus YHR142W, strain chs7, stronger effect = lower value): 0.943
normalized growth (locus YHR200W, strain rpn10, stronger effect = lower value): 1.01
normalized growth (locus YIL066C, strain RNR3, stronger effect = lower value): 1.01
normalized growth (locus YIL073C, strain SPO22, stronger effect = lower value): 0.999
normalized growth (locus YIL125W, strain kgd1, stronger effect = lower value): 0.998
normalized growth (locus YIR030C, strain dcg1, stronger effect = lower value): 1.02
normalized growth (locus YJL092W, strain hpr5, stronger effect = lower value): 0.977
normalized growth (locus YJL095W, strain BCK1 (second series), stronger effect = lower value): 0.978
normalized growth (locus YJL095W, strain BCK1, stronger effect = lower value): 1.04 and 0.967
normalized growth (locus YJL115W, strain asf1, stronger effect = lower value): 0.966
normalized growth (locus YJL129C, strain trk1, stronger effect = lower value): 0.939
normalized growth (locus YJL134W, strain LCB3, stronger effect = lower value): 1
normalized growth (locus YJL154C, strain vps35, stronger effect = lower value): 0.963
normalized growth (locus YJL164C, strain tpk1, stronger effect = lower value): 0.965
normalized growth (locus YJL166W, strain qcr8, stronger effect = lower value): 0.979
normalized growth (locus YJL168C, strain set2, stronger effect = lower value): 1.02
normalized growth (locus YJL187C, strain SWE1 (second series), stronger effect = lower value): 1.04
normalized growth (locus YJL187C, strain SWE1, stronger effect = lower value): 0.986
normalized growth (locus YJR043C, strain POL32, stronger effect = lower value): 1.04
normalized growth (locus YJR066W, strain TOR1, stronger effect = lower value): 0.87
